# Assay results: paper PMC11006913
# Key:
# Test in all cases: PBM; 200 nM protein, PBS
# Conditions in all cases: dsDNA, one strand shown
# HOXB9 [1] = target: HOXB9 (Homo sapiens, UniProt P17482 171-250, T197M)
# HOXC9 [2] = target: HOXC9 (Homo sapiens, UniProt P31274 178-260, K195R)
# HOXC10 [3] = target: HOXC10 (Homo sapiens, UniProt Q9NYD6 254-340)
# HOXB9 [4] = target: HOXB9 (Homo sapiens, UniProt P17482 171-250)
# HOXC9 [5] = target: HOXC9 (Homo sapiens, UniProt P31274 178-260)
# HOXD13 [6] = target: HOXD13 (Homo sapiens, UniProt P35453 263-343, T313R)
# HOXC9 [7] = target: HOXC9 (Homo sapiens, UniProt P31274 178-260, R193K)
# HOXD13 [8] = target: HOXD13 (Homo sapiens, UniProt P35453 263-343)
# HOXC10 [9] = target: HOXC10 (Homo sapiens, UniProt Q9NYD6 254-340, K271E)
# HOXD13 [10] = target: HOXD13 (Homo sapiens, UniProt P35453 263-343, T313A)
# HOXB9 [11] = target: HOXB9 (Homo sapiens, UniProt P17482 171-250, R186Q)
# HOXC9 [12] = target: HOXC9 (Homo sapiens, UniProt P31274 178-260, R222W)
# MSX2 [13] = target: MSX2 (Homo sapiens, UniProt P35548 130-214)
# MSX2 [14] = target: MSX2 (Homo sapiens, UniProt P35548 130-214, F161Y)
# Chain of MSX2 (Homo sapiens, UniProt P35548 130-214, F161Y) (P35548 130-214 F161Y): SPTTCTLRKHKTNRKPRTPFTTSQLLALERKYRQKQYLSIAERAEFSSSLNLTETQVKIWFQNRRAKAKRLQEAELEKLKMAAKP
# Chain of HOXC9 (Homo sapiens, UniProt P31274 178-260) (P31274 178-260): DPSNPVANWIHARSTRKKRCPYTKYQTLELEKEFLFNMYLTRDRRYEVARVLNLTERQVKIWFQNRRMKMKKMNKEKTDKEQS
# Chain of HOXB9 (Homo sapiens, UniProt P17482 171-250, R186Q) (P17482 171-250 R186Q): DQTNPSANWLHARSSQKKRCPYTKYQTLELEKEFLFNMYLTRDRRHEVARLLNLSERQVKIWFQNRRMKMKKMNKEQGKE
# Chain of HOXD13 (Homo sapiens, UniProt P35453 263-343, T313R) (P35453 263-343 T313R): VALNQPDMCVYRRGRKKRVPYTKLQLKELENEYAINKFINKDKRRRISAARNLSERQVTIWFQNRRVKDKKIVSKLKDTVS
# Chain of HOXC9 (Homo sapiens, UniProt P31274 178-260, K195R) (P31274 178-260 K195R): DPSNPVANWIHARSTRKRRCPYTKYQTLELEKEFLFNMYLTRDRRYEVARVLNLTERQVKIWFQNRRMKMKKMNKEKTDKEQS
# Chain of HOXB9 (Homo sapiens, UniProt P17482 171-250, T197M) (P17482 171-250 T197M): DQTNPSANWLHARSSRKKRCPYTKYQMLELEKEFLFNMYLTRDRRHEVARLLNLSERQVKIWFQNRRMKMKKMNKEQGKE
# Chain of HOXC9 (Homo sapiens, UniProt P31274 178-260, R193K) (P31274 178-260 R193K): as the sequence (P31274 178-260) above, with R16K counted along it
# Chain of HOXC9 (Homo sapiens, UniProt P31274 178-260, R222W) (P31274 178-260 R222W): as the sequence (P31274 178-260) above, with R45W counted along it
# Chain of HOXC10 (Homo sapiens, UniProt Q9NYD6 254-340, K271E) (Q9NYD6 254-340 K271E): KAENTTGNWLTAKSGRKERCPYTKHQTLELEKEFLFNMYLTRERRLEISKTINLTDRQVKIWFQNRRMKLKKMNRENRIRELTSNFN
# Chain of HOXD13 (Homo sapiens, UniProt P35453 263-343, T313A) (P35453 263-343 T313A): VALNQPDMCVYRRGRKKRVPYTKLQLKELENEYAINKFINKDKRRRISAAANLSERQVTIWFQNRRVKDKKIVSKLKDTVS
# Chain of HOXC10 (Homo sapiens, UniProt Q9NYD6 254-340) (Q9NYD6 254-340): as the sequence (Q9NYD6 254-340 K271E) above, with E18K counted along it
# Chain of HOXD13 (Homo sapiens, UniProt P35453 263-343) (P35453 263-343): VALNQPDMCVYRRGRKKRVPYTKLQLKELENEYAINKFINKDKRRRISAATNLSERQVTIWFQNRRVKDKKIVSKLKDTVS
# Chain of HOXB9 (Homo sapiens, UniProt P17482 171-250) (P17482 171-250): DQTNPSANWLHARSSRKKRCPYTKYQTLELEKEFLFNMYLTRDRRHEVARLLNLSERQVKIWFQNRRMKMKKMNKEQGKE
# Chain of MSX2 (Homo sapiens, UniProt P35548 130-214) (P35548 130-214): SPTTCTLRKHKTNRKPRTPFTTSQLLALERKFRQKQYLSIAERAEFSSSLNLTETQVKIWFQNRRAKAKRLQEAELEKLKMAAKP
sequence,measurement,setting,value
CTCGTAAA,binding signal,HOXB9 [1],"9.72 upbm affinity estimate (log intensity, higher = more binding, comparable within an allelic series)"
same,binding signal,HOXC9 [2],"12.6 upbm affinity estimate (log intensity, higher = more binding, comparable within an allelic series)"
same,binding signal,HOXC10 [3],"12.6 upbm affinity estimate (log intensity, higher = more binding, comparable within an allelic series)"
same,binding signal,HOXB9 [4],"12 upbm affinity estimate (log intensity, higher = more binding, comparable within an allelic series)"
same,binding signal,HOXC9 [5],"12.9 upbm affinity estimate (log intensity, higher = more binding, comparable within an allelic series)"
same,binding signal,HOXD13 [6],"11.3 upbm affinity estimate (log intensity, higher = more binding, comparable within an allelic series)"
same,binding signal,HOXC9 [7],"12.7 upbm affinity estimate (log intensity, higher = more binding, comparable within an allelic series)"
same,binding signal,HOXD13 [8],"12.7 upbm affinity estimate (log intensity, higher = more binding, comparable within an allelic series)"
same,binding signal,HOXC10 [9],"11.9 upbm affinity estimate (log intensity, higher = more binding, comparable within an allelic series)"
same,binding signal,HOXD13 [10],"12.6 upbm affinity estimate (log intensity, higher = more binding, comparable within an allelic series)"
same,binding signal,HOXB9 [11],"11.4 upbm affinity estimate (log intensity, higher = more binding, comparable within an allelic series)"
same,binding signal,HOXC9 [12],"11.1 upbm affinity estimate (log intensity, higher = more binding, comparable within an allelic series)"
GCCATAAA,binding signal,HOXB9 [1],"9.72 upbm affinity estimate (log intensity, higher = more binding, comparable within an allelic series)"
same,binding signal,HOXC9 [2],"12.7 upbm affinity estimate (log intensity, higher = more binding, comparable within an allelic series)"
same,binding signal,HOXC10 [3],"12.4 upbm affinity estimate (log intensity, higher = more binding, comparable within an allelic series)"
same,binding signal,HOXB9 [4],"12.2 upbm affinity estimate (log intensity, higher = more binding, comparable within an allelic series)"
same,binding signal,HOXC9 [5],"12.9 upbm affinity estimate (log intensity, higher = more binding, comparable within an allelic series)"
same,binding signal,HOXD13 [6],"10.7 upbm affinity estimate (log intensity, higher = more binding, comparable within an allelic series)"
same,binding signal,HOXC9 [7],"12.9 upbm affinity estimate (log intensity, higher = more binding, comparable within an allelic series)"
same,binding signal,HOXD13 [8],"11.9 upbm affinity estimate (log intensity, higher = more binding, comparable within an allelic series)"
same,binding signal,HOXC10 [9],"11.8 upbm affinity estimate (log intensity, higher = more binding, comparable within an allelic series)"
same,binding signal,HOXD13 [10],"11.7 upbm affinity estimate (log intensity, higher = more binding, comparable within an allelic series)"
same,binding signal,HOXB9 [11],"11.9 upbm affinity estimate (log intensity, higher = more binding, comparable within an allelic series)"
same,binding signal,HOXC9 [12],"10.9 upbm affinity estimate (log intensity, higher = more binding, comparable within an allelic series)"
GCTATAAA,binding signal,HOXB9 [1],"9.72 upbm affinity estimate (log intensity, higher = more binding, comparable within an allelic series)"
same,binding signal,HOXC9 [2],"12.7 upbm affinity estimate (log intensity, higher = more binding, comparable within an allelic series)"
same,binding signal,HOXC10 [3],"12.2 upbm affinity estimate (log intensity, higher = more binding, comparable within an allelic series)"
same,binding signal,HOXB9 [4],"12 upbm affinity estimate (log intensity, higher = more binding, comparable within an allelic series)"
same,binding signal,HOXC9 [5],"12.8 upbm affinity estimate (log intensity, higher = more binding, comparable within an allelic series)"
same,binding signal,HOXD13 [6],"10.9 upbm affinity estimate (log intensity, higher = more binding, comparable within an allelic series)"
same,binding signal,HOXC9 [7],"12.7 upbm affinity estimate (log intensity, higher = more binding, comparable within an allelic series)"
same,binding signal,HOXD13 [8],"12 upbm affinity estimate (log intensity, higher = more binding, comparable within an allelic series)"
same,binding signal,HOXC10 [9],"11.4 upbm affinity estimate (log intensity, higher = more binding, comparable within an allelic series)"
same,binding signal,HOXD13 [10],"11.7 upbm affinity estimate (log intensity, higher = more binding, comparable within an allelic series)"
same,binding signal,HOXB9 [11],"11.7 upbm affinity estimate (log intensity, higher = more binding, comparable within an allelic series)"
same,binding signal,HOXC9 [12],"11 upbm affinity estimate (log intensity, higher = more binding, comparable within an allelic series)"
ACATAAAA,binding signal,HOXB9 [1],"9.85 upbm affinity estimate (log intensity, higher = more binding, comparable within an allelic series)"
same,binding signal,HOXC9 [2],"12.8 upbm affinity estimate (log intensity, higher = more binding, comparable within an allelic series)"
same,binding signal,HOXC10 [3],"12.5 upbm affinity estimate (log intensity, higher = more binding, comparable within an allelic series)"
same,binding signal,HOXB9 [4],"12.3 upbm affinity estimate (log intensity, higher = more binding, comparable within an allelic series)"
same,binding signal,HOXC9 [5],"13 upbm affinity estimate (log intensity, higher = more binding, comparable within an allelic series)"
same,binding signal,HOXC9 [7],"12.9 upbm affinity estimate (log intensity, higher = more binding, comparable within an allelic series)"
same,binding signal,HOXC10 [9],"12 upbm affinity estimate (log intensity, higher = more binding, comparable within an allelic series)"
same,binding signal,MSX2 [13],"11.3 upbm affinity estimate (log intensity, higher = more binding, comparable within an allelic series)"
same,binding signal,HOXB9 [11],"12 upbm affinity estimate (log intensity, higher = more binding, comparable within an allelic series)"
same,binding signal,HOXC9 [12],"11.3 upbm affinity estimate (log intensity, higher = more binding, comparable within an allelic series)"
same,binding signal,MSX2 [14],"11.1 upbm affinity estimate (log intensity, higher = more binding, comparable within an allelic series)"
TCGTAAAA,binding signal,HOXB9 [1],"9.97 upbm affinity estimate (log intensity, higher = more binding, comparable within an allelic series)"
same,binding signal,HOXC9 [2],"13.1 upbm affinity estimate (log intensity, higher = more binding, comparable within an allelic series)"
same,binding signal,HOXC10 [3],"12.8 upbm affinity estimate (log intensity, higher = more binding, comparable within an allelic series)"
same,binding signal,HOXB9 [4],"12.6 upbm affinity estimate (log intensity, higher = more binding, comparable within an allelic series)"
same,binding signal,HOXC9 [5],"13.2 upbm affinity estimate (log intensity, higher = more binding, comparable within an allelic series)"
same,binding signal,HOXD13 [6],"11.1 upbm affinity estimate (log intensity, higher = more binding, comparable within an allelic series)"
same,binding signal,HOXC9 [7],"13 upbm affinity estimate (log intensity, higher = more binding, comparable within an allelic series)"
same,binding signal,HOXD13 [8],"12.3 upbm affinity estimate (log intensity, higher = more binding, comparable within an allelic series)"
same,binding signal,HOXC10 [9],"12.3 upbm affinity estimate (log intensity, higher = more binding, comparable within an allelic series)"
same,binding signal,HOXD13 [10],"12.2 upbm affinity estimate (log intensity, higher = more binding, comparable within an allelic series)"
same,binding signal,HOXB9 [11],"12 upbm affinity estimate (log intensity, higher = more binding, comparable within an allelic series)"
same,binding signal,HOXC9 [12],"11.3 upbm affinity estimate (log intensity, higher = more binding, comparable within an allelic series)"
TCATAAAA,binding signal,HOXB9 [1],"9.93 upbm affinity estimate (log intensity, higher = more binding, comparable within an allelic series)"
same,binding signal,HOXC9 [2],"13 upbm affinity estimate (log intensity, higher = more binding, comparable within an allelic series)"
same,binding signal,HOXC10 [3],"12.8 upbm affinity estimate (log intensity, higher = more binding, comparable within an allelic series)"
same,binding signal,HOXB9 [4],"12.4 upbm affinity estimate (log intensity, higher = more binding, comparable within an allelic series)"
same,binding signal,HOXC9 [5],"13.1 upbm affinity estimate (log intensity, higher = more binding, comparable within an allelic series)"
same,binding signal,HOXD13 [6],"11 upbm affinity estimate (log intensity, higher = more binding, comparable within an allelic series)"
same,binding signal,HOXC9 [7],"12.9 upbm affinity estimate (log intensity, higher = more binding, comparable within an allelic series)"
same,binding signal,HOXD13 [8],"12.2 upbm affinity estimate (log intensity, higher = more binding, comparable within an allelic series)"
same,binding signal,HOXC10 [9],"12.3 upbm affinity estimate (log intensity, higher = more binding, comparable within an allelic series)"
same,binding signal,HOXD13 [10],"11.9 upbm affinity estimate (log intensity, higher = more binding, comparable within an allelic series)"
same,binding signal,HOXB9 [11],"12.1 upbm affinity estimate (log intensity, higher = more binding, comparable within an allelic series)"
same,binding signal,HOXC9 [12],"11.3 upbm affinity estimate (log intensity, higher = more binding, comparable within an allelic series)"
CATAAAAG,binding signal,HOXB9 [1],"9.76 upbm affinity estimate (log intensity, higher = more binding, comparable within an allelic series)"
same,binding signal,HOXC9 [2],"12.6 upbm affinity estimate (log intensity, higher = more binding, comparable within an allelic series)"
same,binding signal,HOXC10 [3],"12.4 upbm affinity estimate (log intensity, higher = more binding, comparable within an allelic series)"
same,binding signal,HOXB9 [4],"12 upbm affinity estimate (log intensity, higher = more binding, comparable within an allelic series)"
same,binding signal,HOXC9 [5],"12.8 upbm affinity estimate (log intensity, higher = more binding, comparable within an allelic series)"
same,binding signal,HOXD13 [6],"10.7 upbm affinity estimate (log intensity, higher = more binding, comparable within an allelic series)"
same,binding signal,HOXC9 [7],"12.7 upbm affinity estimate (log intensity, higher = more binding, comparable within an allelic series)"
same,binding signal,HOXD13 [8],"11.8 upbm affinity estimate (log intensity, higher = more binding, comparable within an allelic series)"
same,binding signal,HOXC10 [9],"11.8 upbm affinity estimate (log intensity, higher = more binding, comparable within an allelic series)"
same,binding signal,HOXD13 [10],"11.6 upbm affinity estimate (log intensity, higher = more binding, comparable within an allelic series)"
same,binding signal,HOXB9 [11],"11.7 upbm affinity estimate (log intensity, higher = more binding, comparable within an allelic series)"
same,binding signal,HOXC9 [12],"11.2 upbm affinity estimate (log intensity, higher = more binding, comparable within an allelic series)"
